According to PubChem BioAssay AID1851 (National Center for Advancing Translational Sciences (NCATS), 2009):
“And” between values parts separate entries of the source, which are not always exact repeats. Equal entries are not always repeated. The whole screen tested about 16,000 compounds, of which about 5,800 (36%) were called active. About 23% were inconclusive and are not listed. Calls follow the shape of the dose curve; as a rule, active = well fitted curve in the direction sought with a large enough effect; inconclusive = small, poorly fitted or top-dose-only effect, or effect the other way; inactive = no such curve, though single readings can be large or run the other way. The list shows a part of the results.

Target: Cytochrome P450 2C19 (Homo sapiens) (UniProt P33261)
Sequence (P33261 whole entry, looked up): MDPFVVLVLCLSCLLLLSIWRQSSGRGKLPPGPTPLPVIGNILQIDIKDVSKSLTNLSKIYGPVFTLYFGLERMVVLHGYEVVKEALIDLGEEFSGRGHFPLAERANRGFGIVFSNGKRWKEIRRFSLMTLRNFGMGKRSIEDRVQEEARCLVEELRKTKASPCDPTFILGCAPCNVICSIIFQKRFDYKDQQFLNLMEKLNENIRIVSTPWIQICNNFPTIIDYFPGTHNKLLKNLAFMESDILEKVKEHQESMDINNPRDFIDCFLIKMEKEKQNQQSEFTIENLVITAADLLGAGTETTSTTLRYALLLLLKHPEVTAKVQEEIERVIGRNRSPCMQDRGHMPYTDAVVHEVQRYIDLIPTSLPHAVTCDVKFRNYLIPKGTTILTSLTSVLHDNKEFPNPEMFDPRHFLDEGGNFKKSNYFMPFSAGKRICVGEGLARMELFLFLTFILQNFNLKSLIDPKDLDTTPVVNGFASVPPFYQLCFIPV
Experiment: Cytochrome panel assay with activity outcomes
Conditions: recombinant CYP, pro-luciferin dealkylation, luminescence, p450-cyp2c19; series mostly up to 57.1 µM; activity, negative = inhibition: at the top concentration
% is scaled to controls: 0 for no effect and ±100 for the full control effect.

| SMILES | activity, negative = inhibition | AC50 |
| --- | --- | --- |
| Cc1cccc(Nc2ccccc2C(=O)O)c1C | 2.99% [at 25.6 µM] (inactive) | – |
| O=C(C[C@@H]1C=Cc2ccccc2N1C(=O)c1ccccc1)c1ccccc1 | – | 0.501 µM (active) |
| N[C@@](CCc1ccccc1)(C(=O)O)c1ccccc1 | -19.5% [at 11.4 µM] (inactive) | – |
| N[C@@H](Cc1ncccn1)C(=O)O | 1.66% [at 11.4 µM] (inactive) | – |
| Cn1c(SCC(=O)NC2CC2)nnc1-c1cccc(NC(=O)c2ccccc2F)c1 | 5.1% (inactive) | – |
| CCCc1c(-c2ccc(O)cc2)nn(-c2ccc(O)cc2)c1-c1ccc(O)cc1 | 38.6% (inactive) | – |
| COc1ccc(OC)c(NC(=O)Cn2cccc2)c1 | – | 6.31 µM (active) |
| COc1cc(N)c(Cl)cc1C(=O)CCC1CCN(CCNS(C)(=O)=O)CC1 | – | 10 µM (active) |
| CN(C)Cc1ccccc1-c1nccc(Nc2ccc(F)cc2)n1 | 28.1% (inactive) | – |
| CC(CCc1ccccc1)NS(=O)(=O)c1ccccc1 (stereo unspecified) | – | 2.51 µM (active) |
| O=Nc1c(O)n(Cc2ccc(Cl)cc2)c2ccccc12 | – | 0.794 µM (active) |
| CC(=O)c1ccc(OC(=O)C2c3ccccc3Oc3ccccc32)cc1 | – | 25.1 µM (active) |
| CCCSc1nc(C)cc(C)c1S(=O)(=O)c1ccccc1C | – | 2.24 µM (active) |
| Cc1ccc(-c2ccc(=O)n(CC(=O)NCc3ccco3)n2)cc1 | – | 7.94 µM (active) |
| Cc1ccc(SCCNC(=O)c2ccccc2)cc1 | – | 6.31 µM (active) |
| Cc1ccccc1C(C(=O)NC1CCCC1)N(C(=O)Cc1cccs1)c1ccc2c(c1)OCCO2 (stereo unspecified) | – | 14.1 µM (active) |
| O=C(COc1ccc(Cl)cc1)N(Cc1ccccc1)c1ccccn1 | – | 0.501 µM (active) |
| CON/C=C(\C=Nc1ccccc1)c1ncc(C(F)(F)F)cc1Cl | – | 3.55 µM (active) |
| COc1ccc(CNC(=O)CN(CC2CCCO2)C(=O)CNS(=O)(=O)c2ccccc2)cc1 (stereo unspecified) | – | 14.1 µM (active) |

| SMILES | activity, negative = inhibition | AC50 |
| --- | --- | --- |
| CO[C@@H]1COC(=O)[C@@H](CCSC)NC(=O)C/C=C\[C@@H](C)COC(=O)CCC[C@H]1C | -34.5% [at 11.4 µM] (inactive) | – |
| Cc1ccc(CNC(=O)CN2C(=O)COc3ccc(C)cc32)cc1 | – | 2.82 µM (active) |
| Cc1ccc(S(=O)(=O)N(CC(=O)N/N=C/c2ccc(F)cc2)c2cccc3cccnc23)cc1 | – | 1.12 µM (active) |
| CC(=O)COC(=O)CCc1nc2ccccc2[nH]c1=O | – | 11.2 µM (active) |
| Oc1cc(O)c2c(c1)O[C@H](c1ccc(O)c(O)c1)[C@@H](O)[C@@H]2c1c(O)cc(O)c2c1O[C@@H](c1ccc(O)c(O)c1)[C@H](O)C2 | -23.6% [at 11.4 µM] (inactive) | – |
| CCOc1ccc(NC(=O)C(=O)NCC2CCCN2CC)cc1 (stereo unspecified) | 34.5% (inactive) | – |
| Cc1noc(C)c1-c1cc(NCc2ccccc2)ncn1 | -41.3% (inactive) | – |
| Cc1nnc(-c2cnn(-c3ccccc3)c2N)n1Cc1ccccc1 | -12.1% (inactive) | – |
| Nc1nc(NCCc2ccc(O)cc2)nc2nc(-c3ccco3)nn12 | -37.2% (inactive) | – |
| CON1C(=O)C(=O)N(OC)C2CCCCC21 (stereo unspecified) | 24.9% (inactive) | – |
| COC(=O)N1CCC[C@@]2(CCN(C(=O)Nc3ccccc3)C2)C1 | -23.2% (inactive) | – |
| CCCN(CCC)CCCNC(=O)CS(=O)Cc1nc(-c2ccc(OC)c(OC)c2)oc1C (stereo unspecified) | -24.7% (inactive) | – |
| CSc1nc(N)nc(SCC(=O)Nc2ccc(Cl)cc2)c1C#N | – | 0.708 µM (active) |
| Cc1cccc(C)c1NC(=O)CCN1C(=O)C2C3CCC(C3)C2C1=O (stereo unspecified) | 9.83% (inactive) | – |
| Cc1ccccc1C(=O)N1CCc2ccccc2C1 | – | 1.41 µM (active) |
| O=C(c1ccccc1)C1CN(c2ccccc2)CC1c1ccc(Cl)cc1 (stereo unspecified) | – | 3.98 µM (active) |
| CN(C)CCCO[C@H]1[C@H]([C@H](O)CO)O[C@H]2OC(C)(C)O[C@@H]21 | 36.3% (inactive) | – |
| O=C1Oc2ccccc2C2(O)C3CCCCCC3C12 (stereo unspecified) | – | 1.41 µM (active) |
| CC(=O)N1CCc2cc(S(=O)(=O)CCC(=O)Nc3c(C)n(C)n(-c4ccccc4)c3=O)ccc21 | -11.7% (inactive) | – |

| SMILES | activity, negative = inhibition | AC50 |
| --- | --- | --- |
| Cc1cccc(CCNc2nc3ccccc3n3nnnc23)c1 | – | 1.58 µM (active) |
| CCOC(=O)N/N=C1/C[C@@H](O)[C@@H](O)[C@@H]2[C@@H]3C(=O)N(C(C)(C)C)C(=O)[C@H]3CC[C@H]12 | 1.59% [at 11.4 µM] (inactive) | – |
| CCN1C(=O)[C@H]2[C@H]3[C@H](O)[C@H](O)C/C(=N/O[C@@H](C)c4cn([C@H]5COC[C@H]5O)nn4)[C@@H]3CC[C@@H]2C1=O | 27.9% [at 11.4 µM] (inactive) | – |
| CCCCC(=O)Nc1sc2c(c1C(=O)OCC)CCC(C=O)=C2Cl | – | 14.1 µM (active) |
| Fc1ccc([C@H]2CCNC[C@H]2COc2ccc3c(c2)OCO3)cc1 | 13.9% (inactive) | – |
| CN(/C=C/C(=O)C(F)(F)F)Cc1ccccc1 | – | 8.91 µM (active) |
| Cc1ccc(S(=O)(=O)N[C@@H](CCc2ccccc2)CC(=O)C(C)(C)C)cc1 | – | 1.58 µM (active) |
| O=C(O)c1ccccc1OP(=O)(O)O | 12.1% [at 25.6 µM] (inactive) | – |
| O=C(c1ccco1)N1CCC[C@@]2(CCN(c3ccncc3)C2)C1 | -25.6% (inactive) | – |
| CCC(C)(C)n1nnnc1C(c1cc2cc3c(cc2[nH]c1=O)OCO3)N1CCCCC1 (stereo unspecified) | – | 31.6 µM (active) |
| O=C(CSc1nc2ccccc2c(=O)n1NC(=O)Cc1ccccc1)NCc1ccccc1Cl | – | 0.794 µM (active) |
| Cc1cccc(NC(=O)CCSc2nc(C)cc(C)n2)c1 | – | 4.47 µM (active) |
| Cc1ccc(NC(=O)NNC(=O)Cn2nc(-c3ccccc3)c(-c3ccccc3)c(C#N)c2=O)cc1 | – | 17.8 µM (active) |
| COC(=O)C/C=C\[C@@H](C)[C@@H](/C=N\O[C@@H](C)c1cn([C@H](CO)Cc2ccccc2)nn1)NS(=O)(=O)c1ccc(C)cc1 | 14.8% [at 11.4 µM] (inactive) and -27.5% [at 11.4 µM] (inactive) | – |
| CCCS(=O)(=O)N1CCCC(C(=O)N2CCN(C(=O)OCC)CC2)C1 (stereo unspecified) | 23% (inactive) | – |
| CC1(C)S[C@@H]2[C@H](NC(=O)[C@H](C(=O)O)c3ccsc3)C(=O)N2[C@H]1C(=O)O | -38.5% [at 25.6 µM] (inactive) | – |
| C[C@@H](C(=O)NCc1ccccn1)[C@@H]1C[C@@]1(C)[C@@H](NC(=O)OCc1ccccc1)c1ccccc1 | – | 2.51 µM (active) |
| NC(N)=NNC(=O)C(=O)O | 28.3% [at 11.4 µM] (inactive) | – |
